Screening results (PubChem)
Hits are enriched below; roughly 3% of the tested compounds scored in any of these assays.
TRb-SRC2 inh: TRbeta-SRC2 interaction inhibition | P10828 | TRbeta-SRC2 peptide binding, fluorescence polarization; receptor liganded with 1 µM T3 | Potency, µM (titrated, usually from 106 µM), for the others: top-dose activity change, negative = inhibition, most hits filed as inhibitors | hit rate 0.065% among 280,000 | AID 1469;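 note: plate controls were bound peptide for no effect and peptide without receptor for full effect; nearly all actives have a fitted effect of over 50% in size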
Target sequence (P10828 whole entry, looked up): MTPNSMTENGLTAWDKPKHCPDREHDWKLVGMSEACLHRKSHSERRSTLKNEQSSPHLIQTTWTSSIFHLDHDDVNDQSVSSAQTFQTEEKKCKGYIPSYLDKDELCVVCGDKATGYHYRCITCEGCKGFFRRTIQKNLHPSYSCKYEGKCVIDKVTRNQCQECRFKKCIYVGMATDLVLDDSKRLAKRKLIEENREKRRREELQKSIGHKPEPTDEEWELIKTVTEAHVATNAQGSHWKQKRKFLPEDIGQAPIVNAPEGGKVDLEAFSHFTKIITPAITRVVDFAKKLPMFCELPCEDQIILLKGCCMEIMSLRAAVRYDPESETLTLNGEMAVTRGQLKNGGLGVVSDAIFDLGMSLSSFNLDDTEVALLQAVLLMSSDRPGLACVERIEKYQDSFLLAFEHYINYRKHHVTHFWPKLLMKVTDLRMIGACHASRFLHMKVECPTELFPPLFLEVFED
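Read-out is fluorescence polarization (555 nm excitation, 632 nm emission) of a Texas Red SRC2 coactivator peptide; loss of signal reflects blocked binding to human TRb ligand-binding domain in the presence of 1 uM T3.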
Tau fluor cs: counter-screen for tau fibril formation inhibitors; tau K18 P301L Alexa594 fluorescence, heparin fibrillization; hit rate 0.93% among 280,000; AID 1463; Potency, µM (top dose mostly 57.7 µM), without a hit: top-dose activity change, negative = decrease; note: nearly all actives have a fitted effect of over 55% in size
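Human K18 P301L tau (15 uM unlabeled plus 0.24 uM Alexa 594-labeled, final) in 100 mM sodium acetate pH 7 was mixed with compound and 20 uM heparin and incubated 6 hr at 37 C.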
TR SRC2 fluor cs: alters Texas Red total fluorescence, flagging assay interference; TRb/SRC2 Texas Red total fluorescence interference; Potency, µM (titrated, usually from 106 µM), for the others: at the highest dose fluorescence change, negative = quenching; hit rate 0.29% among 280,000; AID 1479; active = well fitted curve in either direction with a large enough effect; inconclusive = small, poorly fitted or top-dose-only effect
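Human TRb ligand-binding domain at 0.6 uM with 20 nM Texas Red SRC2 peptide in Tris buffer containing 1 uM T3 and 5% DMSO, incubated with compound 5 h at ambient temperature. Total fluorescence (555/632 nm) calculated as parallel + 2 × perpendicular.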
Tau fibril ThT: blocks human tau fibril formation measured by thioflavin T; P10636; recombinant tau K18 P301L, heparin-induced fibrillization, ThT fluorescence; Potency, µM (doses to about 57.4 µM), without a hit: at the highest dose activity, negative = inhibition, actives largely listed as inhibitors; hit rate 2.1% among 270,000; note: nearly all actives have a fitted effect of over 55% in size
Target sequence (P10636 561-689 P618L limits assumed): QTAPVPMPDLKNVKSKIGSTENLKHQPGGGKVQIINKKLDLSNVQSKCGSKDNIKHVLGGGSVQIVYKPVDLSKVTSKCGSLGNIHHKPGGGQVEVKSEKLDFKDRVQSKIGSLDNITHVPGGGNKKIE
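ThT emission at 510 nm, taken 1 hr after adding 30 uM dye, quantifies aggregates formed when 20 uM heparin acts on human tau K18 P301L for 6 hr at 37 C.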
Tau fibril FP: tau fibrillization inhibition (FP) | hit rate 0.39% among 280,000 | P10636 | K18 P301L tau heparin fibrillization, Alexa594 FP, 6 h | Potency, µM (top dose mostly 57.7 µM), for the others: at the highest dose activity, negative = inhibition, hits mostly inhibitors; note: nearly all actives have a fitted effect of over 55% in size
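Recombinant K18 P301L […], labeled with Alexa 594 at 0.24 uM over 15 uM unlabeled; heparin inducer 20 uM final; 37 C, 6 hr; FP endpoint.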
* marks the source's active call; other numbers are inactive results; ? = inconclusive; · = no result given; ! = a repeat was not active; [ ] = another dose, or the depositor's remark. Unless noted, calls come from the whole dose curve; as a rule, active = well fitted curve in the direction sought with a large enough effect; inconclusive = small, poorly fitted or top-dose-only effect, or another doubt; inactive = no such curve, though single readings can be large; an effect the other way counts as inactive or inconclusive. Unless noted, % is set by controls: 0 for no effect and ±100 for the full control effect; potency is the fitted concentration of half-maximal effect.

SMILES | TRb-SRC2 inh | Tau fluor cs | TR SRC2 fluor cs | Tau fibril ThT | Tau fibril FP
CCOC(=O)C1CCN(/C=C2/C(=O)NC(=O)N(c3ccc(OCC)cc3)C2=O)CC1 | 4.1% | -19.3% | -3.2% | 14.1µM* | ?
Cc1ccc(N2C(=O)/C(=C/c3ccc(CN(CCC#N)S(C)(=O)=O)o3)C(=O)NC2=S)cc1 | 13.5% | -22.0% | 7.4% | 22.4µM* | ?
CCOc1nc(C(Cl)(Cl)Cl)ns1 | -10.4%[201 µM] | · | -3.8%[201 µM] | · | ·
CC(C)c1ccc(N2C(=O)NC(=O)/C(=C\c3cnc(-c4ccccc4)nc3)C2=O)cc1 | 1.4% | -19.3% | 1.2% | 22.4µM* | ?
O=C(OCC(=O)c1ccc([N+](=O)[O-])cc1)/C(=C\c1ccc(Cl)cc1)NC(=O)c1ccccc1 | -5.4% | ? | -4.7% | 12.6µM* | -7.8%
CC1=C(O)C(=O)[C@@H]2O[C@@H]2C1=O | 0.4% | ? | -4.6% | 15.8µM* | 20µM*
COc1cc2c(cc1O)C[C@H]1NCCc3cc4c(c-2c31)OCO4 | -4.5% | ? | -4.5% | 14.1µM* | -3.7%
Nc1cc(Cl)c2nonc2c1[N+](=O)[O-] | -21.0% | ? | -7.0% | 11.2µM* | -10.6%
CCCCn1c(NC(=O)c2ccco2)c(C(=O)OCC)c2nc3ccccc3nc21 | ? | -26.0% | -1.3% | 12.6µM* | 15.8µM*
CCN1C(=O)c2ccccc2Sc2ccc(NC(=O)Cc3ccc(OC)c(OC)c3)cc21 | -0.1% | ? | -14.2% | -2.2% | -4.2%
Oc1ccc(/C=N/NP(=S)(c2ccccc2)c2ccccc2)cc1O | 3.5% | 14.1µM*[quencher] | -1.7% | ? | 12.0%
CC(C)(c1ccccc1)c1cc(-n2nc3ccccc3n2)c(O)c(C(C)(C)c2ccccc2)c1 | -1.8%[201 µM] | · | -3.7%[201 µM] | · | ·
C[C@H]1[C@H](c2ccc(Cl)cc2)SC(=O)N1C(=O)NC1CCCCC1 | 5.6%[201 µM] | · | 3.8%[201 µM] | · | ·
COc1ccc(CN2C(=O)NC(=O)/C(=C/c3ccc([N+](=O)[O-])s3)C2=O)cc1 | 16.2% | ? | -3.0% | 7.94µM* | 25.1µM*
O=C(O)c1ccccc1-c1c2cc(Br)c(=O)cc-2oc2[c]([Hg])c(O)c(Br)cc12 | 20µM*! | ? | 44.7µM*[fluorescent] | ? | ?
CC(C)[C@@]1(NC(=O)[C@@H]2C[C@@H]3c4cccc5[nH]cc(c45)C[C@H]3N(C)C2)O[C@@]2(O)C3CCCN3C(=O)[C@H](Cc3ccccc3)N2C1=O (some centres not stated) | -4.6% | 7.08µM*[quencher] | ? | ? | ?
O=C(O)c1ccccc1SCC(=O)N1c2ccccc2Sc2ccccc21 | -18.5%[53 µM] | -0.1% | 0.0891µM*[quencher] | 3.8% | 6.5%
CCOc1ccc2nc(NC(=O)c3cccn(Cc4ccccc4C)c3=O)sc2c1 | -1.3% | -17.2% | 2.5% | -1.4% | -8.2%
Cc1ccc(/C=C2/C(=O)NC(=O)N(CCc3ccc(F)cc3)C2=O)o1 | 8.7% | -4.6% | 9.8% | ? | -4.8%
O=C1NC(=O)c2c1c1c3ccccc3[nH]c1c1[nH]c3ccccc3c21 | -19.5% | 14.1µM*[quencher] | -16.5% | ? | -8.6%
CCNc1nc(NCC)nc(SC)n1 | -10.1%[201 µM] | · | -15.2%[201 µM] | · | ·
CCOP(=O)(OCC)Oc1ccc([N+](=O)[O-])cc1 | 6.9%[201 µM] | · | -4.2%[201 µM] | · | ·
CN1CCC(OC(=O)Cc2ccccc2)CC1 | -1.5% | -5.6% | 0.6% | -4.4% | -4.2%
O=[N+]([O-])c1ccc(-c2ccc(C=Nc3cccc4ccccc34)o2)cc1 | -3.0% | -26.9% | -7.2% | 15.8µM* | -3.6%
O=C1C(Cl)=C(Cl)C(=O)c2ccccc21 | -8.2%[201 µM] | · | -9.3%[201 µM] | · | ·
SMILES | TRb-SRC2 inh | Tau fluor cs | TR SRC2 fluor cs | Tau fibril ThT | Tau fibril FP
CC1=C[C@@H]2c3cccc4[nH]cc(c34)C[C@H]2N(C)C1 | -3.4% | ? | 5.5% | 15.8µM* | -13.8%
CN1CCC2(CC1)C(C#N)=C(N)NC(S)=C2C#N | 9.0% | ? | 0.5% | 22.4µM* | ?
COc1ccc(Cn2c(N)c(C(=O)NCc3ccco3)c3nc4ccccc4nc32)cc1 | -20.7% | ? | -7.0% | 20µM* | -6.5%
COc1ccccc1N1C(=O)NC(=O)/C(=C/c2ccc([N+](=O)[O-])s2)C1=O | 8.6% | ? | -5.6% | · | 31.6µM*
CC(C)C1C(=O)N2CCCC2[C@]2(O)O[C@@](NC(=O)[C@@H]3C=C4c5cccc6[nH]cc(c56)C[C@H]4N(C)C3)(C(C)C)C(=O)N12 (some centres not stated) | 2.1% | ? | 19.3% | 20µM* | ?
Cc1ccccc1CO[C@@H]1C[C@@]2(C(C)C)CC[C@]1(C)O2 | -6.0%[201 µM] | · | 1.0%[201 µM] | · | ·
Cl.Cl.Cl.Cl.Cl.Cl.N.N.N.N.NNNNN.NNNNN.O.O.[Ru].[Ru].[Ru] | -13.6% | ? | -4.5% | 22.4µM* | ?
O=C1NC(=O)N(c2ccccc2F)C(=O)/C1=C/c1ccc(Sc2nc3ccccc3[nH]2)o1 | ? | -11.2% | 44.7µM*[fluorescent] | 12.6µM* | -22.1%
CCSCCSP(=O)(OC)OC | 0.3%[201 µM] | · | -0.5%[201 µM] | · | ·
COc1ccc(/C=C2/C(=O)N(Cc3ccco3)C(=O)N(C(C)C)C2=O)cc1 | ? | -11.7% | -29.8% | 17.8µM* | ?
CCCOc1nn(C(=O)NS(=O)(=O)c2ccccc2C(=O)OC)c(=O)n1C | -0.6%[201 µM] | · | -4.3%[201 µM] | · | ·
CC/C(=N\OC/C=C/Cl)C1=C(O)CC(C2CCOCC2)CC1=O (configuration not stated) | -0.4%[201 µM] | · | 1.9%[201 µM] | · | ·
CC(C)(C)C(=O)[C@@H](Oc1ccc(Cl)cc1)n1cncn1 | 2.8%[201 µM] | · | -1.3%[201 µM] | · | ·
O=C(c1ccc2nc(-c3ccco3)c(-c3ccco3)nc2c1)N1CCC2(CC1)OCCO2 | -6.9% | ? | -21.9% | 8.91µM* | 20µM*
Nc1c(C(=O)Nc2ccc(Cl)cc2)sc2nc3c(cc12)N1CCC3CC1 | -9.0% | ? | ? | ? | -22.4%
CCN(CC)C(=O)N[C@@H]1C[C@H]2c3cccc4[nH]cc(c34)C[C@@H]2N(C)C1 | 1.3%[53 µM] | · | -2.9%[53 µM] | · | ·
O=C(O)[C@@H]1[C@H](C(=O)O)[C@@]2(Cl)C(Cl)=C(Cl)[C@]1(Cl)C2(Cl)Cl | -1.5%[201 µM] | · | 0.3%[201 µM] | · | ·
CN/C(=N\[N+](=O)[O-])NCc1cnc(Cl)s1 | 4.1%[201 µM] | · | 1.4%[201 µM] | · | ·
COc1ccc(Cn2c(O)c(/C=N/NC(=O)c3ccccc3O)c(=O)[nH]c2=O)cc1 | -13.8% | ? | ? | 22.4µM* | 1.7%
CC1(C)[C@H](C(=O)O[C@H](C#N)c2cccc(Oc3ccccc3)c2)[C@@H]1/C=C(\Cl)C(F)(F)F | 3.0%[201 µM] | · | 0.9%[201 µM] | · | ·
CCN(CC)c1ccc(CC2C(=O)N(C)C(=O)N(C)C2=O)cc1 | ? | 25.1µM*[fluorescent] | ? | ? | ?
O=C(OC1CCN(CCCl)CC1)C(c1ccccc1)c1ccccc1 | 35.5µM* | -8.4% | 0.3% | ? | 14.7%
O=c1[nH]c(=S)[nH]c(O)c1N=Nc1ccc(SC(F)F)cc1 | -6.4% | -20.0% | -6.3% | 3.55µM* | -15.9%
Cc1cc(C)cc(N2C(=O)NC(=O)/C(=C\c3cccn3-c3ccc(Cl)cc3)C2=O)c1 | -5.7% | -12.4% | -2.9% | -3.1% | -10.6%
CC(c1ccc(O)cc1)(c1ccc(O)cc1)c1ccc(O)cc1 | 5.2%[201 µM] | · | -2.9%[201 µM] | · | ·
CCOP(=S)(OCC)SCC(=O)NC(C)C | 5.2%[201 µM] | · | -2.8%[201 µM] | · | ·
